# Measurements from PubChem BioAssay (NCATS).
# Inconclusive results are not listed. Active and inactive are the calls of the source. The call rests on the fitted dose curve; in most records, active means well fitted curve in the direction sought with a large enough effect in the signal ratio; inconclusive means small, poorly fitted or top-dose-only effect, or effect the other way, or a change in a side signal; inactive means no such curve, though single readings can be large or run the other way; the % refers to the signal ratio.
# Assay: qHTS Assay for Modulators of Human Peripheral Myelin Protein 22 (PMP22) Expression/Activity (AID 1967)
# Conditions: Cell-based PMP22 reporter, dual-color luciferase ratio, 0% = compound-free control cells, mouse Pmp22 promoter in mouse Schwann cells; series mostly up to 115 µM
# From the text: Charcot-Marie-Tooth-Association [CMTA]
# NIH Chemical Genomics Center [NCGC]
# Charcot-Marie-Tooth (CMT) disease was first characterized by Jean-Martin Charcot and Pierre Marie in France and, independently, by Howard Henry Tooth in England in 1886. CMT is one of the most common inherited neurological diseases, affecting about 125,000 Americans. […] The most common cause of CMT is known as CMT1A, and is caused by a duplication of the PMP22 gene, leading to over-expression of this protein. PMP22 is a glycosylated intrinsic membrane protein accounting for 2-5% of the myelin protein content and over-expression leads to demyelination and subsequently axonal loss.
# A cell-based assay for PMP22 expression modulation was developed by Drs. Ned Mantei and Ueli Suter on behalf of the CMTA. This assay employs a mouse Schwann cell line, MSC80 (Boutry et al., 1992), that was engineered to have the mouse Pmp22 promoter driving expression of a green light-emitting click beetle luciferase (CBG68; Chroma-Gl developed by Promega Corp). A red light-emitting click beetle luciferase (CBR; developed by Promega Corp: CBG68 and CBR differ by only a few amino acids within the D-luciferin binding pocket) under control of the EF-alpha promoter is also stably expressed in the same cells for use as an internal control for nonspecific promoter- or reporter-based effects.
# NCGC Assay Protocol Summary:
# Cells were seeded in white solid 1536-well plates at between 500-750 cells/4uL in DMEM medium containing 10% FBS, w/o phenol red. After overnight incubation at 37 degree Celsius/5% C02, 23 nL of compounds or DMSO were delivered to each well using a pin tool, followed by 24h-incubation at 37 degree Celsius/5% C02. Then 4 uL Chroma-Glo luminescent substrate mix (Promega) was added to each well. Luminescence was measured on a ViewLux plate reader (Perkin Elmer) using a 540/25 nm filter for green luminescence and a 618/8 nm filter for red luminescence. The green and red luminescent signals were corrected for red and green luminescence filter overlap using filter calibration constants (determined using control cell lines expressing either the green or red CBLuc reporters using the procedures given in Davis et al., 2007). The %Activity was determined from the ratio of corrected green/red luminescent values. Green luminescent and ratio %Activity was determined by normalizing to the signal between of untreated cells (0% Activity)
# Keywords: luminescence, PMP22, CMT1A, NCGC, CMTA, qHTS
# Concentration-response curves were fitted to the signals arising from the green luminescence (PMP22 promoter driven expression) and the red luminescence (control promoter) as well as the calculated ratio. The concentration-effect curves were then classified based on curve quality (r2), response magnitude and degree of measured activity.
row,SMILES,outcome
1,CN1C2CCC1CC(OC(=O)c1c[nH]c3ccccc13)C2 (stereo unspecified),inactive
2,O=C1CCC(c2ccc(-n3ccnc3)cc2)=NN1,inactive
3,N[C@@H](Cc1cnc[nH]1)C(=O)O,inactive
4,CCC(NC(C)C)C(O)c1ccc(O)c(O)c1 (stereo unspecified),inactive
5,O=C(O)c1cc2cc(Cc3cccnc3)ccc2o1,inactive
6,CC1(C)CCC(NC(=O)[C@@H](N)CCC(=O)O)CC1,inactive
7,Nc1cc(Cl)c(NC2=NCCN2)c(Cl)c1,inactive
8,C1CCc2nnnn2CC1,inactive
9,CCCn1c(=O)[nH]c(=O)c2[nH]cnc21,inactive
10,CC(CCc1ccccc1)NCC(O)c1ccc(O)c(C(N)=O)c1 (stereo unspecified),inactive
11,C[C@@H]1C(=O)NC2=Nc3cccc(Cl)c3CN21,inactive
